HT1080NT lethal: qHTS for induction of synthetic lethality in tumor cells producing 2HG: qHTS for the HT-1080-NT fibrosarcoma cell line | Potency, µM (doses to about 46.1 µM), usual class: cytotoxic | HT-1080-NT fibrosarcoma viability, CellTiter-Glo ATP luminescence, 48 h | actives 1.6% (n = 360,000);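 also: NT is the 2HG producing partner of a matched IDH1 knockdown line; nearly all actives have a fitted effect of over 55% in size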
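Luminescent CellTiter-Glo readout after 48 hours of compound exposure at 37 degrees C defined viability of HT-1080-NT cells. Activity was normalized to DMSO wells and cell-free media wells; concentration-response curves were fitted and assigned curve classes.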
HepG2 tox: qHTS for Inhibitors of TGF-b: Cytotox Counterscreen; actives 0.76% (n = 410,000); HepG2 CAGA-GFP viability, ATP luminescence, 18 h; AID 588856, 2011; Potency, µM (series often up to 46.1 µM), usual class: cytotoxic
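HepG2 CAGA-GFP cells (1000/well, DMEM with 1% FBS) received compound, then TGF-beta at 500 pg/mL final, and were incubated 18 hours at 37 degrees C. Viability was read by CellTiter-Glo luminescence. Media-only wells were set as complete cell-killing and DMSO as no toxicity.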
IL-1B inflam inh: qHTS for Inhibitors of Inflammasome Signaling: IL-1-beta AlphaLISA Primary Screen | THP-1 LPS/ATP IL-1B secretion, AlphaLISA, 16 h; active compounds read low | actives 4.7% (n = 360,000) | activity change, % at 57.5 µM; in the data active = activity change below about -50%; inconclusive = mostly about -30% to -49%
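THP-1 cells pretreated 1 hr with compounds (up to 57.5 uM final), then stimulated with LPS (250 ng/mL final) plus ATP (1.25 mM final); secreted IL-1B measured by AlphaLISA after 16 hr, decreased signal indicating inhibition.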
TGFb SMAD3 inh: qHTS for Inhibitors of TGF-b. HepG2 CAGA-GFP TGF-b/SMAD3 reporter, GFP fluorescence, 18 h; TGF-beta stimulated, 500 pg/mL final. Potency, µM (titrated, usually from 46.1 µM), most hits filed as inhibitors. actives 1.2% (n = 410,000). AID 588855, 2011; also: nearly all actives have a fitted effect of over 65% in size
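HEPG2 CAGA-GFP, 1000 cells/well; 2 h settle, 37 C; cpd via pin tool; TGF-b 500 pg/mL final; 18 h, 37 C; GFP imaging ex488/em500-530; %Activity normalised to -TGF-b and +DMSO controls; CRC fit, curve class.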
Giardia kill: Small Molecules that selectively kill Giardia lamblia: qHTS | actives 0.15% (n = 340,000) | Giardia lamblia trophozoite viability | activity change, % at 7.66 µM, hits read low; in the data active = activity change below about -80%; inconclusive = between about -30% and that limit;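 also: parasites exposed to compound for two days anaerobically before the ATP read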
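Viability, read as ATP luminescence: trophozoites at 100 cells/well, compound added, 48 hrs anaerobic at 37 deg C, then 15-30 min room-temperature development before reading.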
HT1080 IDH1KD tx: qHTS for induction of synthetic lethality in tumor cells producing 2HG: qHTS for the HT-1080-IDH1KD cell line | Potency, µM (highest dose often 46.1 µM), actives largely listed as cytotoxic | actives 2% (n = 360,000) | AID 686971, 2013 | HT-1080 IDH1 knockdown viability, ATP luminescence, 48 h
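Assay cells: HT-1080 with IDH1 knockdown, 750 per well, RPMI/5% FBS. Exposure: 48 h at 37 °C following 2 h pre-incubation. Read: CellTiter-Glo luminescence; fitted concentration-response, curve class assigned.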
Of the large screens only hits and unclear results are named; the others gave an inactive call. This is a sample that favours compounds with a hit; in the whole collection about 6.5% have one here. Unless noted, calls follow the shape of the dose curve; as a rule, active = well fitted curve in the direction sought with a large enough effect; inconclusive = small, poorly fitted or top-dose-only effect, or another doubt; inactive = no such curve, though single readings can be large; an effect the other way counts as inactive or inconclusive.

Cc1cc(C(=O)COC(=O)c2ccc(O)cc2O)c(C)n1-c1ccccc1	IL-1B inflam inh -81, TGFb SMAD3 inh inconclusive
CC1(C(=O)Nc2cccc3ncccc23)CCN1C(=O)C1(c2ccccc2)CC1 (stereo not drawn)	none (no result: Giardia kill)
COc1ccccc1C(CNC(=O)c1ccco1)N1CCCC1 (stereo not drawn)	none
CC(C)n1c(=O)nc(-c2ccccc2)c2cc3c(cc21)OCO3	none (no result: Giardia kill)
Cc1cc(Br)ccc1OCCNCc1ccccc1	HT1080NT lethal inconclusive, IL-1B inflam inh inconclusive, TGFb SMAD3 inh inconclusive, HT1080 IDH1KD tx inconclusive
Cc1cc(NC(=O)NC2(C(F)(F)F)Oc3ccc(Cl)cc3O2)no1 (stereo not drawn)	HT1080NT lethal inconclusive, HT1080 IDH1KD tx 10µM
CCN1CCN(Cc2c(O)ccc3c2O/C(=C\C=C\c2ccccc2)C3=O)CC1	HT1080NT lethal inconclusive, IL-1B inflam inh -100, HT1080 IDH1KD tx inconclusive
O=C(NCCc1ccccc1)c1coc(=O)c(Br)c1	HT1080NT lethal 21µM, IL-1B inflam inh -99, TGFb SMAD3 inh inconclusive, HT1080 IDH1KD tx 23µM
CCOC(=O)Cc1cn(C(=O)OC(C)(C)C)c2ccccc12	TGFb SMAD3 inh inconclusive
COc1ccc(CNC2CCCc3ccccc32)c(OC)c1 (stereo not drawn)	IL-1B inflam inh -50
COc1ccc(NC(=O)CSc2c3c(nc4ccccc24)CCCC3)c(OC)c1	HT1080NT lethal inconclusive, IL-1B inflam inh -104.7, HT1080 IDH1KD tx inconclusive
NC(=S)N/N=C/c1ccc(C(F)(F)F)cc1	HT1080NT lethal inconclusive, HT1080 IDH1KD tx 21µM
CCCNC(=S)Nc1ccc(Oc2ccccc2)cc1	HT1080NT lethal 16µM, HT1080 IDH1KD tx 14µM
Cc1csc(NC(=O)c2ccc(Cn3nc(C)c(Br)c3C)o2)n1	HT1080NT lethal inconclusive, IL-1B inflam inh -73, TGFb SMAD3 inh inconclusive
C#CCOCCOCCOCCNc1nc(N2CCN(C(=O)CCCCCCCCCCNC(=O)[C@@H](CCSC)n3cc(CCO)nn3)CC2)nc(N2CCN(C(=O)CCCCCCCCCCNC(=O)[C@H]([C@@H](C)CC)n3cc(CCCCCN)nn3)CC2)n1	HT1080NT lethal inconclusive, IL-1B inflam inh -72.4, TGFb SMAD3 inh inconclusive, HT1080 IDH1KD tx inconclusive
COc1ccc(NC(=O)CSc2nc(N)cc(=O)[nH]2)cc1S(=O)(=O)N1CCCCC1	none
COc1ccc(OCC(O)Cn2cnc(-c3ccc(Br)cc3)c2)cc1 (stereo not drawn)	none
CC(=O)Nc1ccc(CN(C)CC2CCCN(CCc3cccc(C(F)(F)F)c3)C2)cc1 (stereo not drawn)	HT1080NT lethal inconclusive, IL-1B inflam inh -69, HT1080 IDH1KD tx 21µM
Cc1cc(Nc2nc3ccccc3nc2Cl)n(-c2ccccc2)n1	HT1080NT lethal inconclusive, IL-1B inflam inh inconclusive, HT1080 IDH1KD tx 12.6µM
Cc1ccc(C(=O)NC(=C(Cl)Cl)S(=O)(=O)c2ccc(C)cc2)cc1	HT1080NT lethal inconclusive, IL-1B inflam inh -104, HT1080 IDH1KD tx inconclusive
Nc1c(C(O)(C(F)(F)F)C(F)(F)F)cc(C(O)(C(F)(F)F)C(F)(F)F)c2ccccc12	HT1080NT lethal 21µM, HepG2 tox 18µM, IL-1B inflam inh -96, TGFb SMAD3 inh 11µM, HT1080 IDH1KD tx 23µM

Screening results: PubChem BioAssay, National Center for Advancing Translational Sciences (NCATS)
